ST2 IL33 inh – inhibitors of human ST2 (IL1RL1) binding to IL-33, primary screen, biochemical, AlphaLISA. Interleukin-1 receptor-like 1 (Homo sapiens), Q01638. AlphaLISA ST2-Fc/biotin-IL-33 interaction, 1 h. inhibition, % for hits at 17 µM. 2.3% of 78,000 active. AID 1259354, 2018; in the data active = inhibition above about 30%
Target sequence (Q01638 whole entry, looked up): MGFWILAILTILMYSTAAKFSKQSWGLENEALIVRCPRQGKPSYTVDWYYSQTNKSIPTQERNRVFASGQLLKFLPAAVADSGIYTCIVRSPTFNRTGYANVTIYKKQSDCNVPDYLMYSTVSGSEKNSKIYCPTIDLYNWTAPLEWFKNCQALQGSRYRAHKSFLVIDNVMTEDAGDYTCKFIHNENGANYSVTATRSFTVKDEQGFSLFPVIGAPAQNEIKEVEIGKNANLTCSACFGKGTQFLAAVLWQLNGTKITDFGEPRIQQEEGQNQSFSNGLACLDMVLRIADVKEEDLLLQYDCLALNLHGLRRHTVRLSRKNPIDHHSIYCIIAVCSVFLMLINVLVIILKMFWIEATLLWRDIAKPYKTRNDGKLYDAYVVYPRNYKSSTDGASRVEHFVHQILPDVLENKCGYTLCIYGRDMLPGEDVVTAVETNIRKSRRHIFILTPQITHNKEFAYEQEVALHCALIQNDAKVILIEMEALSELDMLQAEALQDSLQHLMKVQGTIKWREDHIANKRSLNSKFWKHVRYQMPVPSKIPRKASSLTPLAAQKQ
Large screens that a line does not name were inactive; ! = not active in a repeat. Only a selection was taken, and hits are over-represented in it overall.

COc1ccc(N2CCSC2C(=O)c2ccccc2)cc1 (stereo not drawn)	ST2 IL33 inh 32%
Cc1ccccc1CN1CCC(CN(Cc2cccnc2)C(=O)C2=CCCC2)CC1	none
COC(=O)c1c(NC(=O)COc2ccc(C(C)(C)C)cc2)sc2c1CCC2	none
COc1cccc(C2C(C#N)=C(N)Oc3c2c(=O)n(C)c(=O)n3C)c1 (stereo not drawn)	none
COc1ccc(C(=O)N2CCCc3ccccc32)cc1	none
CC(=O)N1/C(=C/c2ccc([N+](=O)[O-])cc2)C(=O)c2ccccc21	ST2 IL33 inh 51%
COc1ccccc1N1CCN(C(=O)c2ccc3nc4cc(Cl)ccc4c(=O)n3c2)CC1	none
COc1ccc(C2CC(c3ccc(Br)cc3)=NN2C(=O)CCCC(=O)O)cc1 (stereo not drawn)	none
Cn1c(=O)c2c(nc(SCC(=O)O)n2Cc2cc3c(cc2Cl)OCO3)n(C)c1=O	ST2 IL33 inh 37.0%
COC(=O)[C@@H]1Cc2ncn(Cc3ccc(Cl)cc3)c2CN1Cc1ccccc1	none
CCCOc1ccc2oc(=O)c3c(c2c1)CCCN3C(=O)CN1CCCCCC1	none
CCSc1nc2c(c(=O)n1-c1ccc(C)cc1)SCC2	ST2 IL33 inh 33%!
CCOc1ccccc1NC(=O)CSc1nnc(Cc2cc(=O)[nH]c(=O)[nH]2)n1-c1ccccc1	none
O=c1[nH]c2ccc(N=Cc3cc(O)ccc3Br)cc2[nH]1	none
CCCc1nnc(NC(=O)CN2CCCC2Cn2cccn2)s1 (stereo not drawn)	none
Cc1ccc(S(=O)(=O)N(c2ccccc2N2CCOCC2)C(F)F)cc1	none
COCCNC(=S)N[C@H]1C[C@H]2C(=O)NC[C@@H](CCC(=O)N3CCN(c4ccccn4)CC3)N2C1	none
O=C(c1cc([N+](=O)[O-])ccc1N1CCOCC1)N1CCOCC1	none
COc1ccc(CN2C[C@H](O)C[C@H]2c2nc(-c3ccccc3)no2)cc1	none
CC(=O)N1CCn2c3c(c4cc(C)ccc42)CCCC31 (stereo not drawn)	none
CN1CCN(C(=O)CN2C(=O)S/C(=C/c3ccccc3)C2=O)CC1	none
CCN(CC)CCNC(=O)C1(O)c2cc(Br)ccc2NC(=O)N1c1ccccc1 (stereo not drawn)	ST2 IL33 inh 31.0%!
O=C(c1cnn(Cc2ccccc2)c1)N1CCC(O)(c2ccccc2)CC1	none
COc1ccc(-n2c(SCC(N)=O)nc3c([nH]c4ccccc43)c2=O)cc1	none
CC1CCCN(S(=O)(=O)c2cc(Br)cc3c2N(C(=O)C2CC2)CC3)C1 (stereo not drawn)	none
C=C[C@H]1[C@H](O[C@@H]2O[C@H](CO)[C@@H](O)[C@H](O)[C@H]2O)OC=C(C(=O)OC)[C@H]1C/C=C(\C=O)[C@@H]1C(C(=O)OC)=CO[C@@H](O[C@@H]2O[C@H](CO)[C@@H](O)[C@H](O)[C@H]2O)[C@@H]1C=C	none
CCN(CC)C(=O)Cn1cc(/C=C2\C(=O)NC(=O)N(CC)C2=O)c2ccccc21	none
O=C1NC(=O)c2cc(N=Cc3ccc(Cl)cc3)ccc21	none
C/C(=N/OC(=O)c1ccccc1I)c1cccnc1	none
Ic1ccc(-c2csc(Nc3ccc4c(c3)OCO4)n2)cc1	none
O=C1NC(=O)c2cc(N=Cc3ccc(Cl)cc3Cl)ccc21	ST2 IL33 inh 70.0%
Cc1nc(NCc2ccccc2Cl)c2c(C)c(C)sc2n1	none
COc1cc([N+](=O)[O-])ccc1NC(=O)c1cc(I)ccc1Cl	none
COc1cccc2ccc(CN(Cc3cccnc3)CC3CCN(C4CCCC4)CC3)nc12	none
CCCCS(=N)(=O)CCC(N)C(=O)O (stereo not drawn)	none
Cc1cc(Oc2ccccc2F)c(F)cc1[N+](=O)[O-]	ST2 IL33 inh 31%
O=C(Nc1ccccc1)N[C@H]1C[C@H]2C(=O)NC[C@@H](CCC(=O)N3CCN(c4ccccn4)CC3)N2C1	none
CCN(CC)C(=O)CC[C@H]1CNC(=O)[C@@H]2[C@@H](CCN2Cc2ccccc2)N1C	none
O=C(C1CC1)N1CCc2cc(Br)cc(S(=O)(=O)NCc3ccc4c(c3)OCO4)c21	ST2 IL33 inh 32.0%
CC(C)c1ccc(C(=O)N(Cc2ccco2)C(C)C(C)C)c(=O)n1C (stereo not drawn)	none
O=c1oc(-c2ccccc2Cl)nc2ccc(Br)cc12	none
COc1ccc(C(=O)OC(C)C(O)c2ccc(OC)cc2)cc1 (stereo not drawn)	none
COCCn1c(CNC(=O)c2ccc(Cl)cc2)nc2cccnc21	none
Oc1c(C=Nc2ccc(Br)cc2)[nH]c2ccc(Br)c(Cl)c12	ST2 IL33 inh 30%
COc1ccc(-n2nc(C)c([C@@H]3C=C[C@@H](NC(=S)Nc4ccccc4)C3)c2C)cc1	none
O=C(Cn1c(=O)sc2ccccc21)Nc1ccc(F)cc1	none
O=C(c1nc(=O)[nH]c2ccccc12)N1CCc2c([nH]c3ccccc23)C1C1CCCCC1 (stereo not drawn)	none
CCNC(=O)O[C@@H]1CO[C@H]2[C@@H]1OC[C@@H]2NC(=O)Nc1cccc(C(F)(F)F)c1	none
COc1ccc(-c2nc(N3CCCCC3)[nH]c(=O)c2C#N)cc1	none
COc1ccc2cc(C(=O)NC(C)=O)c(=Nc3ccc(F)cc3)oc2c1	none
C=CC(C)(O)CC/C=C(\C)CCC(O)C(C)(C)O (stereo not drawn)	ST2 IL33 inh 43%
Cc1ccc(S(=O)(=O)N2CCN(c3nc(C)cc(N4CCOCC4)n3)CC2)cc1	none
CC1CCN(c2nc3c(c(=O)[nH]c(=O)n3C)n2CCSc2nnnn2-c2ccccc2)CC1	none
COc1ccc(CNS(=O)(=O)c2ccc3c(c2)CCN3C(=O)C2CC2)cc1	none
Fc1ccc(CN2CCN(c3ccccn3)CC2)cc1Br	ST2 IL33 inh 33%
Cn1c(=O)c2c(ncn2CC(=O)Nc2ccccn2)n(C)c1=O	none
COCCNC(=O)c1ccc(CS(=O)(=O)c2ccc(Br)cc2)o1	none
CCOC(=O)Nc1ccc(C(C)CC)cc1 (stereo not drawn)	none
COc1ccc2cc3cc(C(=O)Nc4ccc(F)cc4)sc3nc2c1	ST2 IL33 inh 35.0%
CC(C)C(=O)Nc1cccnc1-c1ccc2c(c1)OCCO2	none
Cc1ccc(N2NC(=O)/C(=C/c3ccc(OCc4ccccc4)cc3)C2=O)cc1Cl	none
Cc1nc2ccc(NC(=O)NCc3ccc4c(c3)OCO4)cc2nc1C	none
C=CCc1cccc2cc(C(=O)Nc3ccc([N+](=O)[O-])cc3C)c(=O)oc12	none
CCCCN(CC)Cc1c(C)[nH]c2ccccc2c1=O	none
COc1cccc(NC(=O)CN(c2ccc(Cl)c(Cl)c2)S(C)(=O)=O)c1	ST2 IL33 inh 96%
COc1cc(OC)cc(-c2cc3nc(C)c(CCC(=O)Nc4cc(F)ccc4F)c(C)n3n2)c1	none
Cc1ccccc1Cn1c(-c2ccccc2F)nc2ccccc2c1=O	none
COc1ccc2nc(Nc3nnc(-c4ccccc4OC)o3)sc2c1	none
CCOC(=O)C1(CCOC)CCN(Cc2ccc(N(C)c3ccccc3)cc2)CC1	none
Cc1c(C(=O)N2CCN(C3CCCCC3)CC2)cnn1-c1nccc(-c2ccccc2F)n1	none
CC(=O)c1ccc(NC(=O)O[C@@H]2CO[C@H]3[C@@H]2OC[C@@H]3NC(=O)Nc2cccc(C#N)c2)cc1	none
C=CCOc1ccc(/C=C2/SC(N3CCOCC3)=NC2=O)cc1	none
O=C(c1c[nH]c(=O)[nH]c1=O)N1C[C@@H]2C3CCC(CC3)[C@@H]2C1	none
COc1cc(/C=C2/C(=O)NN(c3ccc(C)c(Cl)c3)C2=O)ccc1OCc1ccccc1	ST2 IL33 inh 48.0%
COc1cccc(-c2cc(N3CCN(S(=O)(=O)c4cc(F)ccc4F)CC3)ncn2)c1	none
Cc1c(-c2ccccc2)sc(N)c1C#N	ST2 IL33 inh 33.0%
COc1ccccc1CNC(=O)C1c2cc(OC)c(OC)cc2C(=O)N(C)C1c1ccccc1F (stereo not drawn)	none
O=[N+]([O-])c1ccccc1N1CCN(S(=O)(=O)c2ccc(Cl)c(Cl)c2)CC1	ST2 IL33 inh 30%
O=C(CN1C(=O)C2CCCCN2C(=O)c2ccccc21)NCc1ccc2c(c1)OCO2 (stereo not drawn)	none
COc1ccc(CCC(=O)Nc2cc(N3CCCS3(=O)=O)ccc2OC)cc1	none
CC(C)CN1CCC(NCc2ccccc2-n2ccnc2)CC1	none

High-throughput results deposited in PubChem BioAssay by Paczesny and Yang Labs, IUPUI and University of Michigan.
